# According to the supplement of paper PMC9334596:
# Where “and” joins values, the source holds several entries; their conditions need not be identical. Equal values may be shown once. In all, about 5,300 compounds were measured (“PER2::LUC luminescence relative to vehicle control”: median about 0.96, highest 2% from about 1.3 on). Only a selection was taken, and the highest values are over-represented in it overall.
# Test system: mPer2Luc MEF
# Experiment: PER2::LUC luminescence relative to vehicle control (fold of vehicle); higher = higher PER2::LUC reporter signal
# Conditions: 10 µM
# Summary of the method: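 Compounds from commercial libraries were added at 10 μM to 384-well plates seeded 48 h earlier with ~3000 mPer2Luc mouse embryonic fibroblasts per well. The cells were kept in DMEM with 10% FBS at 37 °C and 5% CO2. Luminescence was read with ONE-Glo 24 h and 30 h after treatment, then an alamarBlue viability assay was run. Values are PER2::LUC luminescence relative to vehicle control, as fold change.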
Structure (SMILES),PER2::LUC luminescence (time after treatment 24 h),PER2::LUC luminescence (time after treatment 30 h)
CC1=CC[C@@]2(C)CC[C@@](O)(C(C)C)[C@@H]2[C@@H](OC(=O)c2ccc(O)cc2)C1,1.08,1.15
CC1(C)S[C@@H]2[C@H](NC(=O)C(C(=O)O)c3ccccc3)C(=O)N2[C@H]1C(=O)O (stereo partly drawn),1.05,1.03
CCOC(=O)C1=Cc2ccc(C(F)(F)C(F)(F)F)cc2N=C(N)C1,1.07,1.05
COc1ccc(-c2cc(=O)c3ccc(O)cc3o2)cc1,1.19,1.23
Cc1ccc(C(=O)Nc2ccc(S(=O)(=O)O)c3cc(S(=O)(=O)O)cc(S(=O)(=O)O)c23)cc1NC(=O)c1cccc(NC(=O)Nc2cccc(C(=O)Nc3cc(C(=O)Nc4ccc(S(=O)(=O)O)c5cc(S(=O)(=O)O)cc(S(=O)(=O)O)c45)ccc3C)c2)c1,0.964 and 0.875,0.981 and 0.97
CCCCOc1ccc(OCCCN2CCOCC2)cc1,1.12,1.18
CC1(C)CCC(C)(C)c2cc(C(=O)Nc3ccc(C(=O)O)cc3)ccc21,1.64,1.67
COc1cc(/C=C/C(=O)c2ccc(O)cc2O)ccc1O,1.02,1.04
O=C(Nc1ccc(Cl)cc1)c1cc(Br)ccc1O,0.822,0.728
Nc1nc2ccc(OC(F)(F)F)cc2s1,1.26 and 0.999,1.5 and 1.06
COc1ccc(C2C(=O)c3ccccc3C2=O)cc1,1.08,1.36
O[C@@](Cc1ncc(CC2(C(F)(F)F)CC2)[nH]1)(c1ccc(-n2cccn2)cc1)C(F)(F)F,0.966,0.921
O=C(O)[C@H]1O[C@@H](Oc2cc3oc(-c4ccccc4)cc(=O)c3c(O)c2O)[C@H](O)[C@@H](O)[C@@H]1O,1.22,1.34
CCOc1ccccc1C(N)=O,1.03 and 0.951,0.986 and 0.793
FC(F)(F)c1cccc(-c2noc(-c3cc(-c4ccccc4)c(C(F)(F)F)s3)n2)c1,1.17,1.14
O=C(CCCCCCCCCCCCC1CCCC1)Nc1ccc(S(=O)(=O)c2ccc(NC(=O)CCCCCCCCCCCCC3CCCC3)cc2)cc1,1.06,1.02
CC(C)(C)OC(=O)N1CCC(OCc2nc(-c3ccncc3)no2)CC1,0.986,0.843
CC12CCC3c4ccc(O)cc4CCC3C1CCC2O (stereo not drawn),0.721,0.751
CC1=C(/C=C/C(C)=C/C=C/C(C)=C/CO)C(C)(C)CCC1,1.35 and 1.26 and 1.07,1.26 and 1.06 and 1.11
NC[C@H]1CC[C@H](C(=O)Oc2ccc(CCC(=O)O)cc2)CC1,0.828,0.901
COc1ccc2c(c1)OC/C(=C\c1ccc(OC)c(O)c1)C2=O,0.879,0.794
CC(=O)OC/C=C(C)/C=C/C=C(C)/C=C/C1=C(C)CCCC1(C)C,0.964,0.832
Nc1ccc(CCNc2ncnc3c2ncn3C2OC(CO)C(O)C2O)cc1 (stereo not drawn),0.951,0.857

Structure (SMILES),PER2::LUC luminescence (time after treatment 24 h),PER2::LUC luminescence (time after treatment 30 h)
O=C(O)c1ccccc1Nc1ccccc1,1.02,0.974
CS(=O)(=O)c1cc(F)cc2c3c(n(Cc4ccc(Cl)cc4)c12)[C@@H](CC(=O)O)CC3,1.13,1.09
O=C(c1ccc(CN2CCOCC2)cc1)N1CCN(C2CC2)CC1,1.07,0.963
CC1(C)C=Cc2cc3ccc(=O)oc3cc2O1,1.26,1.48
CN1C(=O)C(Cc2c[nH]c3ccccc23)NC1=S (stereo not drawn),1.15,1.36
CC(C)(C)c1ccc(-c2nc3ccccc3[nH]2)cc1,0.03,0.034
CC1(C)[C@@H](OC(=O)CCC(=O)O)CC[C@]2(C)[C@H]3C(=O)C=C4[C@@H]5C[C@@](C)(C(=O)O)CC[C@]5(C)CC[C@@]4(C)[C@]3(C)CC[C@@H]12,0.965 and 0.646,0.891 and 1.01
COc1ccc(CNC(=O)c2sc3nc(C)cc(C)c3c2N)cc1,0.953,0.979
CCOCCOc1ccccc1C(N)=O,0.861,1.09
NC[C@@H](O)c1ccc(O)c(O)c1,1.26,1.04
CCCC(C(=O)O)c1c(C)nc2ccc(Cl)cc2c1-c1ccccc1 (stereo not drawn),1.02,0.957
CCOC(=O)C1=C(C)NC(C)=C(C(=O)OC)C1c1cccc([N+](=O)[O-])c1 (stereo not drawn),1.06 and 0.626,1.37 and 0.715
Nc1nc(=O)c2c([nH]1)NCC(CNc1ccc(C(=O)N[C@@H](CCC(=O)O)C(=O)O)cc1)=N2,1.06,0.985
COc1ccc(C(=O)c2ccccc2O)c(O)c1,1.02,1.04
O=C(O[C@H]1[C@H](Oc2ccccc2COC(=O)C2(O)C=CCCC2=O)O[C@H](CO)[C@@H](O)[C@@H]1O)c1ccccc1 (stereo partly drawn),0.824,0.676
O=C1c2ccccc2C(=O)C1c1ccccc1,1.05 and 0.913,1 and 0.991
CC(C)CCCC(C)C1CCC2C3CCC4CC(O)CCC4(C)C3CCC12C (stereo not drawn),0.978,0.951
CC(C)=CCC[C@](C)(O)[C@H]1CC[C@]2(C)[C@@H]1CC[C@@H]1[C@@]3(C)CCC(=O)C(C)(C)[C@@H]3CC[C@]12C,1.05,0.987
C[C@H]1CCN(C(=O)CC#N)C[C@H]1N(C)c1ncnc2[nH]ccc12,1,1.02
COc1ccc(-c2coc3c(O)c(O)c(OC)cc3c2=O)cc1,1.31,1.23
COC(=O)[C@@H]1OC(=O)C2OC23[C@@]1(C)CCC1[C@@]2(C)CCC(=O)C(C)(C)C2C[C@@H](OC(C)=O)[C@]13C (stereo partly drawn),0.9,0.921
O=C(/C=C/c1ccccc1)c1ccc(O)cc1,1.33,1.48
CC(C(=O)O)c1ccc(-c2ccccc2)c(F)c1 (stereo not drawn),1.15,1.06

Structure (SMILES),PER2::LUC luminescence (time after treatment 24 h),PER2::LUC luminescence (time after treatment 30 h)
COc1ccc(-c2coc3c(OC)c(OC)cc(O)c3c2=O)cc1,1.01,1.13
FC(F)(F)c1ccc(CNc2ccc(Cc3c[nH]c4ncc(Cl)cc34)cn2)cc1,0.83,0.83
c1cc(NC2CCNCC2)nc(-c2cnc3ccccn23)c1,0.506,0.487
NCCCCCCCCCCNCCCN,0.962,0.892
CC1=C(/C=C/C(C)=C/C=C/C(C)=C\C(=O)O)C(C)(C)CCC1,1.75 and 1.62 and 1.8,1.89 and 1.79 and 1.52
Cc1o[nH]c(=O)c1CCC(N)C(=O)O (stereo not drawn),0.959,0.829
O=C(NCCN1CCOCC1)c1ccc(Cl)cc1,1.09 and 1.08,0.965 and 1.2
O=C[C@H](O)[C@@H](O)[C@H](O)CO (racemic),0.94,1.06
COc1cc([C@@H]2CC(=O)c3c(O)cc(O)cc3O2)ccc1O,0.985,0.942
COc1ccc(C(=O)c2ccc(C)cc2)c(O)c1,1.02 and 1.29,1.55 and 1.57
CCCCCCCCCCCCCC[C@@H](O)[C@@H](O)[C@@H](CO)NC(C)=O,1.07,1.04
COc1ccc(-c2cc(=O)c3c(O)c(OC)c(OC)c(OC)c3o2)cc1,1.03,1.16
COc1cc(O)c(C(=O)/C=C/c2ccc(O)c(OC)c2)c(OC)c1,0.871,0.855
Nc1ncnc2c1c(-c1ccc(Oc3ccccc3)cc1)nn2[C@@H]1CCCNC1,0.544,0.62
COC(=O)c1ccc2c(c1)nc(NC(=O)c1ccccc1)n2CCCc1ccccc1,1.09,0.933
CNc1ncnc2c1ncn2[C@@H]1O[C@H](CO)[C@@H](O)[C@H]1O,0.974,1.04
COc1ccc(-c2nc3cc(F)ccc3s2)cc1OC,1.5,1.52
CC(COc1ccc(/C=C/c2ccccc2)cc1)[N+](C)(C)C (stereo not drawn),0.936,1.02
O=c1cnn([C@@H]2O[C@H](CO)[C@@H](O)[C@H]2O)c(=O)[nH]1,1.41,1.5
O=C(NCc1nc2ccccc2c(=O)n1-c1ccc(F)cc1)Nc1ccc(Cl)c(C(F)(F)F)c1,1,0.929
CC(C)(C)c1ccc(/C=C/C(=O)Nc2ccc3c(c2)OCCO3)cc1,0.942,1.11
O=c1c(O)c(-c2ccc(O)cc2)oc2cc(O)cc(O)c12,1.01,0.989
CC1(C)O[C@@H]2C[C@H]3[C@@H]4CCC5=CC(=O)C=C[C@]5(C)[C@@]4(F)[C@@H](O)C[C@]3(C)[C@]2(C(=O)CO)O1,0.583,1.35
